An excerpt weighted towards active compounds, which were near 4.7% of everything screened.
CCHFV vOTU inh – blocks the CCHF virus ovarian tumor domain protease | CCHFV vOTU protease, Pep-AMC fluorescence | inhibition, % at 11.5 µM | 0.55% of 370,000 active; in the data active means inhibition above about 30%
VHR inh abs – inhibitors of human VHR1 phosphatase (DUSP3); inhibition, % at 13.3 µM; P51452; AID 1654; 0.52% of 290,000 active; recombinant VHR phosphatase, pNPP absorbance; in the data active means inhibition above about 50%
Target sequence (P51452 whole entry, looked up): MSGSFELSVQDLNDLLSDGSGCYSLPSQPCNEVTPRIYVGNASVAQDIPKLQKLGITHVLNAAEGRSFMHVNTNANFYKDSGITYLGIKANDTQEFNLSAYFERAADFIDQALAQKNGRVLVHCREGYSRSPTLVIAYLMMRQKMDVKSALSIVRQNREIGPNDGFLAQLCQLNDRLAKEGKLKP
Mtb FBA inh – inhibits M. tuberculosis FBA enzyme; P9WQA3; 2.3% of 360,000 active; AID 588726; inhibition, % at 1 µM; purified M. tuberculosis FBA, fluorescence read-out
Target sequence (P9WQA3 whole entry, looked up): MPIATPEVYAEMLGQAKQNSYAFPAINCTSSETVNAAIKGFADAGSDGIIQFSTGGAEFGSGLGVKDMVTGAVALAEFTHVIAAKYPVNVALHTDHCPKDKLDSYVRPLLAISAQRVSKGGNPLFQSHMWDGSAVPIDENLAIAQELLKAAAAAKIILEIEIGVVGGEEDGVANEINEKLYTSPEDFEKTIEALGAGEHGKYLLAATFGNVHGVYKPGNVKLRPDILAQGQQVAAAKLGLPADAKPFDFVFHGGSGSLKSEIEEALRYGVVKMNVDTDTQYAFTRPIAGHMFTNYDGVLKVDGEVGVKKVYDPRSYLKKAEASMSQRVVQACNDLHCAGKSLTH
3CLpro inhibitor – SARS-CoV 3CLpro protease inhibition. P0C6X7. recombinant SARS-CoV 3CLpro, quenched FRET peptide cleavage. inhibition, % at 6 µM. 0.14% of 290,000 active; in the data active means inhibition above about 12%
GDH-TPI counter-1 – inhibits GDH-TPI coupling enzymes, artifact for Mtb FBA screen. AID 588335. 1.2% of 360,000 active. inhibition, % at 4.8 µM. GDH-TPI coupled enzyme counterscreen, NADH absorbance; in the data active means inhibition above about 30%
RecA splice inh – inhibitors of M. tuberculosis RecA intein splicing; cell-free RecA intein splicing, fluorescence; inhibition, % (no concentration beside the values); 0.75% of 290,000 active; AID 2221; in the data active means inhibition above about 30%
Mtb FBA inh conf – confirmation of M. tuberculosis fructose-bisphosphate aldolase inhibitors; shares compounds with Mtb FBA inh; purified M. tuberculosis FBA, fluorescence read-out; inhibition, % at 1 µM; 78% of 5,600 active
GDH-TPI counter-2 – GDH-TPI inhibition counter-screen for FBA inhibitors; shares compounds with Mtb FBA inh; GDH-TPI coupled enzyme counterscreen, fluorescence; inhibition, % at 1 µM; 81% of 5,600 active; AID 652141; in the data active means inhibition above about 10%
Large screens that a line does not name were inactive (follow-up assays come after a bar, where shown). Unless noted, no stated cut-off is given here; in the data, active means inhibition above about 27%; inactive means the rest.

CCCCCCOc1ccc(C(=O)O)cc1	none
CN(C)/C=C/C1=C([N+](=O)[O-])C(c2cccc([N+](=O)[O-])c2)NC(=O)N1 (configuration not stated)	none
Cc1sccc1/C=N/NC(=O)c1ccco1	none
CCOc1cc(C)cc2oc(=O)c3c(c12)CCCC3	none (no result: VHR inh abs)
CC(=O)N1CCN(C(=O)COC(=O)COc2ccc(C#N)cc2)CC1	none (no result: VHR inh abs, 3CLpro inhibitor)
CCCCc1cc(=O)oc2cc(C)cc(OC(C)C(=O)NCc3cccnc3)c12 (configuration not stated)	Mtb FBA inh 56 | Mtb FBA inh conf 55 | GDH-TPI counter-2 43
CC(C)(C)C(=O)Nc1sc2c(c1-c1nc3ccccc3[nH]1)CCCC2	Mtb FBA inh 83.3 | Mtb FBA inh conf 82.8 | GDH-TPI counter-2 60.9
COCc1cc(=O)n2[nH]c(-c3cccc(Br)c3)cc2n1	none
Cc1ccc(C(c2nc3ccccc3[nH]2)n2c(-c3ccccc3)nc3ccccc32)cc1 (configuration not stated)	Mtb FBA inh 28 (no result: VHR inh abs, 3CLpro inhibitor, GDH-TPI counter-1, RecA splice inh) | Mtb FBA inh conf inactive | GDH-TPI counter-2 inactive
CC(=O)N1CCN(c2nc(CC(C)C)c3c(c2C#N)CCC3)CC1	Mtb FBA inh 38.1 | Mtb FBA inh conf 48.3 | GDH-TPI counter-2 34.6
Cc1cccc(NS(=O)(=O)c2nnc(NC(=O)c3ccc(C)c(C)c3)s2)c1	none (no result: RecA splice inh)
O=S(=O)(Nc1nccs1)c1ccc(F)cc1	none
Cc1cccc2c1-c1sc(C(=O)Nc3ccccc3N3CCN(C)CC3)cc1CO2	none
Cc1ccc(OCc2nc(C#N)c(N3CCN(Cc4ccccc4)CC3)o2)cc1	none
Cc1nnc(C)n1/N=C/c1ccccc1	none
O=[N+]([O-])c1ccc(N2CCCC2)c([N+](=O)[O-])c1	Mtb FBA inh 29 (no result: VHR inh abs, 3CLpro inhibitor, RecA splice inh) | Mtb FBA inh conf 182 | GDH-TPI counter-2 123
Cc1ccc2nc3c(c(N)c2c1)CCN3c1ccccc1	Mtb FBA inh 29 | Mtb FBA inh conf active | GDH-TPI counter-2 active
CC(C)Cc1nc(N2CCN(C(=O)C(C)C)CC2)c(C#N)c2c1CCC2	Mtb FBA inh 33.0 | Mtb FBA inh conf 58.6 | GDH-TPI counter-2 41.3
O=C(NC1CCCCC1)N1Cc2cc(-c3cccc(F)c3)ccc2-n2nncc2C1	none (no result: VHR inh abs, 3CLpro inhibitor, GDH-TPI counter-1, RecA splice inh)
O=C(COc1ccc2c3c(c(=O)oc2c1)CCCC3)NC(Cc1ccc(Cl)cc1)C(=O)O (configuration not stated)	Mtb FBA inh 67.0 | Mtb FBA inh conf 124.3 | GDH-TPI counter-2 100.5
COc1cccc(CNC(=O)CCS(=O)(=O)c2ccc3c(c2)oc(=O)n3C)c1	none
O=C(NCc1ccccc1)N(Cc1cc2cc3c(cc2[nH]c1=O)OCCO3)CC1CCCO1 (configuration not stated)	Mtb FBA inh 28.2 | Mtb FBA inh conf 53.6 | GDH-TPI counter-2 52.0
Cc1c(C(=O)NCc2cccs2)sc(=O)n1Cc1ccc(S(C)(=O)=O)cc1	none (no result: VHR inh abs, 3CLpro inhibitor, RecA splice inh)
COC(=O)c1ccc(CN2C(=O)c3ccccc3C2=O)cc1	none
CCCn1nc2cc(C(=O)NCc3ccc(C)cc3)ccc2c1OCC	Mtb FBA inh 52.0 | Mtb FBA inh conf 85.6 | GDH-TPI counter-2 62.9
CCOc1ccc(C=Nn2c(-c3cccc(OC(C)C)c3)n[nH]c2=S)cc1	none (no result: VHR inh abs, Mtb FBA inh, 3CLpro inhibitor, GDH-TPI counter-1, RecA splice inh)
O=C(NCCO)c1ccc2[nH]c3ccccc3c2c1	Mtb FBA inh 35 | Mtb FBA inh conf inactive | GDH-TPI counter-2 inactive
CCOC(=O)c1sc2cccc(Cl)c2c1N	none
CCCCNC(=O)C1(N2C(=O)c3ccccc3C2=O)CCCC1	none (no result: VHR inh abs, 3CLpro inhibitor, RecA splice inh)
CCOC(=O)c1ccc(NC(=O)C(=O)NCCc2ccc(OC)cc2)cc1	Mtb FBA inh 50 | Mtb FBA inh conf 116 | GDH-TPI counter-2 106
CCN(C(=O)COC(=O)c1ccc(Cl)cc1N)C1CCCCC1	Mtb FBA inh 31 | Mtb FBA inh conf 93 | GDH-TPI counter-2 87
Cc1cccc(NS(=O)(=O)c2ccc(Cl)cc2)n1	none
Cc1cc(OCC(=O)NCCCn2ccnc2)c2c(C)cc(=O)oc2c1	Mtb FBA inh 78 | Mtb FBA inh conf 108 | GDH-TPI counter-2 74
CN1CCc2c1nc1ccccc1c2N (tested in a mixture with another compound)	Mtb FBA inh 29 | Mtb FBA inh conf 96 | GDH-TPI counter-2 83
COc1c(C)oc2cc(O)ccc2c1=O	Mtb FBA inh 87 | Mtb FBA inh conf 58 | GDH-TPI counter-2 40
Cc1c(C)c2ccc(OCC(=O)NCCCn3ccnc3)c(C)c2oc1=O	Mtb FBA inh 43 | Mtb FBA inh conf 153 | GDH-TPI counter-2 126
CCn1c(-c2ccc(N)cc2)nc2ccccc21	Mtb FBA inh 83 | Mtb FBA inh conf 102 | GDH-TPI counter-2 78
O=C(Nc1ccc(Cl)cc1)c1cc2c(cc1O)[nH]c1ccccc12	Mtb FBA inh 107.0 | Mtb FBA inh conf 83.5 | GDH-TPI counter-2 71.3
C[C@H](CO)N1C[C@H](C)[C@@H](CN(C)Cc2ccc(Cl)c(Cl)c2)OCc2cnnn2CCCC1=O	none (no result: VHR inh abs, 3CLpro inhibitor, RecA splice inh)
Cc1ccsc1-c1nc(-c2ccccc2)c(-c2ccccc2)[nH]1	Mtb FBA inh 29.3 | Mtb FBA inh conf 91.4 | GDH-TPI counter-2 74.0
Cc1ccc(C)c(C(=O)COC(=O)c2cccc(N3C(=O)c4c(C)nc5ccccc5c4C3=O)c2)c1	none
N#Cc1cc(Cl)c(NCC2CCCO2)cc1C#N (configuration not stated)	Mtb FBA inh 38 (no result: RecA splice inh) | Mtb FBA inh conf 77 | GDH-TPI counter-2 65
CC1CCCN(c2cccc3c2S(=O)(=O)N([C@H](C)c2ccccc2)C[C@@H](COCc2ccccc2)O3)C1 (some centres not stated)	none (no result: VHR inh abs, Mtb FBA inh, 3CLpro inhibitor, GDH-TPI counter-1, RecA splice inh)
CCN1CCN(c2cc(C)c3cc(NC(=O)CCC(=O)N4CCN(c5ccccc5)CC4)ccc3n2)CC1	none
COc1cc(-c2nc(-c3ccccc3)c(-c3ccc(F)cc3)[nH]2)cc2c1OCO2	Mtb FBA inh 30.7 | Mtb FBA inh conf 102.7 | GDH-TPI counter-2 70.7
CCOc1ccc(-c2cn3ccccc3n2)cc1	Mtb FBA inh 43.8 | Mtb FBA inh conf 115.8 | GDH-TPI counter-2 69.4
Cc1cc(O)cc(=O)n1-c1cccc([N+](=O)[O-])c1	none (no result: VHR inh abs, Mtb FBA inh, 3CLpro inhibitor, GDH-TPI counter-1, RecA splice inh)
O=C(OCN1C(=O)C(=O)c2ccccc21)c1ccc(Cl)cc1	none
Cc1cccc(C(=O)Nc2ccc3c(c2)C(=O)NC3=O)c1	Mtb FBA inh 45 | Mtb FBA inh conf inactive | GDH-TPI counter-2 inactive
N#Cc1nc(-c2ccco2)oc1N1CCc2ccccc2C1	Mtb FBA inh 46 | Mtb FBA inh conf 52 | GDH-TPI counter-2 39
c1ccc(Cn2c(-c3cccs3)nc3nc4ccccc4nc32)cc1	none (no result: Mtb FBA inh, GDH-TPI counter-1)
Cn1cc(-c2ccccc2C(=O)O)c(=O)c2cc(Cl)ccc21	none
COC(=O)[C@@H](Cc1c[nH]c2ccccc12)NCc1cccc(B(O)O)c1	none (no result: VHR inh abs, 3CLpro inhibitor, RecA splice inh)
Nc1[nH]ncc1-c1ccc(F)cc1	Mtb FBA inh 107.9 | Mtb FBA inh conf inactive | GDH-TPI counter-2 inactive
Cc1cccn2c(=O)c3cc(C(=O)NCCN4CCOCC4)c(=N)n(CCc4ccccc4)c3nc12	Mtb FBA inh 102 | Mtb FBA inh conf 58 | GDH-TPI counter-2 55
